Data reported in PubChem BioAssay (Tox21).
A number with no mark means an inactive call. Results filed as inconclusive are left out. A call without a number means that no potency is given here. Activity calls are given as the source filed them. Unless noted, calls follow the shape of the full dose curve.

Experiments:
[1] = Nuclear factor erythroid 2-related factor 2/antioxidant responsive element (Nrf2/ARE) small molecule agonists: qHTS cell viability counter screen in human keratinocytes (AID 1919968; active = well fitted curve in the direction sought with a large enough effect in the repeat runs; an effect the other way counts as inactive or inconclusive; also: nearly all actives have a fitted effect of over 55% in size)
Summary of the method: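 KeratinoSens cells (HaCaT keratinocytes stably carrying an ARE-luciferase reporter) were seeded at 1,500 cells/well and rested 5 h at 37 C/5% CO2. They were then exposed to compounds in DMSO for 23 h. Viability was read by CellTiter-Fluor fluorescence after 1 h.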

[2] = Nuclear factor erythroid 2-related factor 2/antioxidant responsive element (Nrf2/ARE) small molecule agonists: luciferase reporter gene qHTS assay in human keratinocytes (AID 1919969); also: nearly all actives have a fitted effect of over 35% in size; also: potency is read from the fitted curve at half-maximal effect
[3] = target: Gonadotropin-releasing hormone receptor (Homo sapiens) (UniProt P30968); test: Human gonadotropin-releasing hormone receptor (GnRHR) small molecule agonists, calcium flux assay in GnRHR-HEK293 cells (AID 1920063); also: nearly all actives have a fitted effect of over 35% in size
Gonadotropin-releasing hormone receptor (Homo sapiens), sequence (P30968 whole entry, looked up): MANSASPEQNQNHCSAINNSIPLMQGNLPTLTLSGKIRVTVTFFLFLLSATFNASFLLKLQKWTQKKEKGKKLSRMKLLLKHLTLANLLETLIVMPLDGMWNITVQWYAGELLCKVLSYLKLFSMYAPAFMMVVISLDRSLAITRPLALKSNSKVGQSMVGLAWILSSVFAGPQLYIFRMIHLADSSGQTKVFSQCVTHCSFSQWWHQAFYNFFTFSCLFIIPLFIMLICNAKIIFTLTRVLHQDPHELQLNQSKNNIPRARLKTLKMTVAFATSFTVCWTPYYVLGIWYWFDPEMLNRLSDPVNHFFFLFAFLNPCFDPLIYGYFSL
Summary of the method: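 HEK293 cells stably expressing human GnRHR were plated 18 h at 37 °C, loaded with calcium dye 1 h at 37 °C, then given compound in agonist mode; fluorescence (Ex/Em 480/540) read kinetically for 3 min at 1 s intervals.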

[4] = target: KiSS-1 receptor (Homo sapiens) (UniProt Q969F8); test: Human kisspeptin (KISS1R) small molecule agonists, calcium flux assay in KISS1R-HEK293 cells (AID 1920064; active = well fitted curve in the direction sought with a large enough effect in the repeat runs; an effect the other way counts as inactive or inconclusive)
KiSS-1 receptor (Homo sapiens), sequence (Q969F8 whole entry, looked up): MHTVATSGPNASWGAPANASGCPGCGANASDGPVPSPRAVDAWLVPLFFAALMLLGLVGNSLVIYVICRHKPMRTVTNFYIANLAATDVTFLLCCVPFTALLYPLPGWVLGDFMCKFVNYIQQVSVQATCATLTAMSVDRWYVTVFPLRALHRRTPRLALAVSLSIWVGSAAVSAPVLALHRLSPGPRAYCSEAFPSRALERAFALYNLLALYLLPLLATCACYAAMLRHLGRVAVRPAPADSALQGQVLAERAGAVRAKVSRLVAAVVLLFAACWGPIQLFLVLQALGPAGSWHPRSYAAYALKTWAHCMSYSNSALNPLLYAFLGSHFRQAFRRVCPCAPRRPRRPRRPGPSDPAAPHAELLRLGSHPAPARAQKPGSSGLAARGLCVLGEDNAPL
Summary of the method: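 HEK293 cells stably expressing human KISS1R were plated 18 h at 37 °C, loaded with calcium dye for 1 h at 37 °C, then given compound by pin tool. Fluorescence (Ex/Em 480/540) was read kinetically for 3 min.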

[5] = G protein-coupled receptor (GPCR) small molecule agonists, calcium flux assay: HEK293 wild type cell line counter screen (AID 1920065)
Summary of the method: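 Cells were plated and cultured 18 h at 37 C/5% CO2, then loaded with calcium dye for 1 h at 37 C. Compounds in DMSO were pin-transferred in agonist mode, and fluorescence (Ex/Em 480/540) was read kinetically for 3 min at 1 s intervals.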

[6] = p53 small molecule agonists, cell-based qHTS assay with rat liver microsomes (AID 1963578)
Summary of the method: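 Read-out is beta-lactamase reporter fluorescence (LiveBLAzer, 2 h, room temperature, dark) in p53RE-bla cells treated 16 h at 37 C with compound, rat liver microsomes and NADPH, both 0.5 mg/mL final.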

[7] = p53 small molecule agonists, cell-based qHTS assay with human liver microsomes: qHTS cell viability counter screen (AID 1963579); also: nearly all actives have a fitted effect of over 45% in size
Summary of the method: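 Cells carrying the p53 response-element beta-lactamase reporter are treated for 16 h at 37 C with test compounds in the presence of human liver microsomes and NADPH (both 0.5 mg/mL final); ATP-based CellTiter-Glo luminescence then reports viability.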

[8] = p53 small molecule agonists, cell-based qHTS assay with rat liver microsomes: qHTS cell viability counter screen (AID 1963580); also: nearly all actives have a fitted effect of over 45% in size
Summary of the method: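 HCT-116 p53RE-bla, 4,000 cells/well, 5 h pre-incubation; cpd + rat liver microsomes 0.5 mg/mL + NADPH 0.5 mg/mL (final); 16 h, 37 C; CellTiter-Glo, 30 min RT; luminescence.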

[9] = p53 small molecule agonists, cell-based qHTS assay: qHTS cell viability counter screen (AID 1963581); also: nearly all actives have a fitted effect of over 45% in size
Summary of the method: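 p53RE-bla HCT-116 cells were exposed to compounds for 16 h at 37 C; after the beta-lactamase FRET read in the same wells, CellTiter-Glo was added and luminescence (intracellular ATP) read after 30 min at room temperature.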

[10] = p53 small molecule agonists, cell-based qHTS assay (AID 1963582; active = well fitted activation curve with a large enough effect in the signal ratio in the repeat runs, not every such curve was filed as active; the % refers to the signal ratio)
Summary of the method: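 p53RE-bla beta-lactamase reporter cells rested 5 h at 37 C/5% CO2, then received compounds in DMSO by pin transfer and were incubated 16 h at 37 C. LiveBLAzer B/G FRET substrate was loaded for 2 h at room temperature before fluorescence reading.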

[11] = target: 5-hydroxytryptamine receptor 2A (Homo sapiens) (UniProt P28223); test: 5-hydroxytryptamine receptor 2A (HTR2A) small molecule antagonists, cell-based qHTS assay (AID 1963586); also: nearly all actives have a fitted effect of over 45% in size
5-hydroxytryptamine receptor 2A (Homo sapiens), sequence (P28223 whole entry, looked up): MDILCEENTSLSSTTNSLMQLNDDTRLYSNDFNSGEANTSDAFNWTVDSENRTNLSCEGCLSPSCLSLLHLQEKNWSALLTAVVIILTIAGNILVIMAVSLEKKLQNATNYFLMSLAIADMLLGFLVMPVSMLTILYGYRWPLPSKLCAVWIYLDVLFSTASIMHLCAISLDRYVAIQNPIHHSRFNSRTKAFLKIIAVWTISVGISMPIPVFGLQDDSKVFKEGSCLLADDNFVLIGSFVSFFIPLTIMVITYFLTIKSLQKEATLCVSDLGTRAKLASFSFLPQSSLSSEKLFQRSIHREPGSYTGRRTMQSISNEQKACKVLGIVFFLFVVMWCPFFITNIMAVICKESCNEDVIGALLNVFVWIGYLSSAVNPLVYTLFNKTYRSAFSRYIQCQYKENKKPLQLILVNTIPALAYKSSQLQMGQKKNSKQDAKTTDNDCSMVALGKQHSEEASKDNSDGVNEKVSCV
Summary of the method: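 Antagonist-mode intracellular calcium assay: DOI (4 nM) added after 5 min compound pre-incubation at room temperature to dye-loaded HTR2A-CHO cells. Fluorescence followed for 3 min, sampled every second.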

[12] = target: 5-hydroxytryptamine receptor 2A (Homo sapiens) (UniProt P28223); test: 5-hydroxytryptamine receptor 2A (HTR2A) small molecule agonists, cell-based qHTS assay (AID 1963587); also: nearly all actives have a fitted effect of over 30% in size
Summary of the method: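 Kinetic calcium-flux fluorescence (2 min, 1 sec intervals) after compound addition in agonist mode. HTR2A-CHO cells were cultured 18 h, then dye-loaded 1 h at 37 C.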

[13] = target: Muscarinic acetylcholine receptor M1 (Homo sapiens) (UniProt P11229); test: Cholinergic receptor muscarinic 1 (CHRM1) small molecule antagonists, cell-based qHTS assay (AID 1963588); also: nearly all actives have a fitted effect of over 40% in size
Muscarinic acetylcholine receptor M1 (Homo sapiens), sequence (P11229 whole entry, looked up): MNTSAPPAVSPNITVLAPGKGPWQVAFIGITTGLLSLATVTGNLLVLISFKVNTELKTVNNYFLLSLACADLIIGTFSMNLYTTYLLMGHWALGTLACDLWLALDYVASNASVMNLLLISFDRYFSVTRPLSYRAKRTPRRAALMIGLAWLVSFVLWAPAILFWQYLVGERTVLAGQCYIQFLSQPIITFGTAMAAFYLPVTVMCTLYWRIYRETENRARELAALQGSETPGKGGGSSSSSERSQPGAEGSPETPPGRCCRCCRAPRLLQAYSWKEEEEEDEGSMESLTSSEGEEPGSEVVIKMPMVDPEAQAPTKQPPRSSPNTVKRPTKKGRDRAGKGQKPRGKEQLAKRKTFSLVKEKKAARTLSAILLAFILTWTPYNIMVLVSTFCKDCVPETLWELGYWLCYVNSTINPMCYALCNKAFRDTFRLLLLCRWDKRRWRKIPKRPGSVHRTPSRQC
Summary of the method: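 CHRM1-CHO calcium-flux assay, antagonist mode. Cells were seeded 18 h, dye-loaded 1 h at 37 C and given compound for 5 min at RT, then acetylcholine was added at 50nM. FDSS fluorescence was read 3 min; 15 concentrations, three runs.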

[14] = target: Muscarinic acetylcholine receptor M1 (Homo sapiens) (UniProt P11229); test: Cholinergic receptor muscarinic 1 (CHRM1) small molecule agonists, cell-based qHTS assay (AID 1963589); also: nearly all actives have a fitted effect of over 35% in size
Summary of the method: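 CHO cells stably expressing human CHRM1, seeded 18 h at 37 C/5% CO2, dye-loaded 1 h at 37 C, then given compound in agonist mode; intracellular calcium fluorescence read kinetically at 1 s intervals. Fifteen concentrations, three independent runs.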

[15] = cAMP Responsive Elements (CRE) small molecule agonists, cell-based qHTS assay (AID 1963590)
Summary of the method: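 CRE-bla HEK 293T cells in DMEM with 10% dialyzed FBS, NEAA, pyruvate and 25 mM HEPES were plated 18 h at 37 C/5% CO2, then exposed to compounds in DMSO for 3 h before LiveBLAzer B/G FRET substrate addition.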

[16] = cAMP Responsive Elements (CRE) small molecule antagonists, cell-based qHTS assay (AID 1963591; active = well fitted inhibition curve with a large enough effect in the signal ratio in the repeat runs, not every such curve was filed as active; the % refers to the signal ratio)
Summary of the method: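 CRE-bla HEK293T cells were plated 18 h at 37 °C/5% CO2, pinned with compound in DMSO, then stimulated with NKH477 at 0.25 uM final for 3 h. LiveBLAzer B/G FRET substrate was added and plates incubated 2 h at room temperature.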

[17] = target: Beta-2 adrenergic receptor (Homo sapiens) (UniProt P07550); test: Adrenergic beta2 receptor (ADRB2) small molecule antagonists, cell-based qHTS assay (AID 1963592); also: series mostly up to about 92 µM; nearly all actives have a fitted effect of over 50% in size
Beta-2 adrenergic receptor (Homo sapiens), sequence (P07550 whole entry, looked up): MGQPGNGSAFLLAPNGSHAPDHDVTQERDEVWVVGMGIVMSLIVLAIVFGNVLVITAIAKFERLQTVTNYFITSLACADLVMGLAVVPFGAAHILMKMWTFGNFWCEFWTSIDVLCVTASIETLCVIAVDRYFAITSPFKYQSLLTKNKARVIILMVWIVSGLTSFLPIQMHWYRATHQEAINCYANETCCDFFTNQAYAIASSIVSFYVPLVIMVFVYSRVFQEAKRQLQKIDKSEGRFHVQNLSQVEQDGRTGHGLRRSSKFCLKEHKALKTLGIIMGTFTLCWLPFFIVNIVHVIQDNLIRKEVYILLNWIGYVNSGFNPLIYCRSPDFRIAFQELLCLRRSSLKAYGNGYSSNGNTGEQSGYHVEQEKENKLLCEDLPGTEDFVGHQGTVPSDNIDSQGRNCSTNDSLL
Summary of the method: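 Cells (CHO, stable ADRB2 overexpression) incubated 18-20hr at 37C; compounds added from DMSO; agonist mix (1nM isoproterenol, 100uM IBMX, 25uM Ro-20-1724) added; 0.5hr RT; d2-cAMP and anti-cAMP-cryptate added; 1hr RT; 665/615 nm read.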

[18] = target: D(2) dopamine receptor (Homo sapiens) (UniProt P14416); test: Dopamine D2 receptor (DRD2) small molecule agonists, cell-based qHTS assay (AID 1963594); also: nearly all actives have a fitted effect of over 35% in size
D(2) dopamine receptor (Homo sapiens), sequence (P14416 whole entry, looked up): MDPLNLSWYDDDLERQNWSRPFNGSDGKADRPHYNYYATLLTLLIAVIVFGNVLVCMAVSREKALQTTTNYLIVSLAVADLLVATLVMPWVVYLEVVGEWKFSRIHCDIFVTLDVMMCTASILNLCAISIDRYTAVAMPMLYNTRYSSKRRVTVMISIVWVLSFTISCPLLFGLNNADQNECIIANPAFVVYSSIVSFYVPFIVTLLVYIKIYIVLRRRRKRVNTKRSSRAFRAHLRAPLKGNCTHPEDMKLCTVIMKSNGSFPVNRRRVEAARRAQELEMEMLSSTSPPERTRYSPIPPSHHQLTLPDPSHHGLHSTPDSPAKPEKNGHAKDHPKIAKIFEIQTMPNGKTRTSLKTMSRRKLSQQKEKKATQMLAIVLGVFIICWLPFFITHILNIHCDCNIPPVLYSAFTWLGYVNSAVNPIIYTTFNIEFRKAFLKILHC
Summary of the method: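 cAMP accumulation in DRD2-HEK293 cells measured by HTRF after 1 h detection; compounds added 10 min before NKH477 (200nM […]) forskolin-analogue stimulation, 30 min at room temperature, with Ro20-1724 present at 0.1 mM final.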

[19] = target: D(2) dopamine receptor (Homo sapiens) (UniProt P14416); test: Dopamine D2 receptor (DRD2) small molecule antagonists, cell-based qHTS assay (AID 1963595; active = well fitted inhibition curve with a large enough effect in the signal ratio in the repeat runs, with a control signal flat; the % refers to the signal ratio)
Summary of the method: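 HTRF cAMP read-out at 665 and 620 nm emission (340 nm excitation). Antagonist mode: compounds were tested against 12 nM quinpirole in DRD2-HEK293 cells, with 200 nM NKH477 raising cAMP and 0.1 mM Ro20-1724 blocking its breakdown.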

[20] = target: Beta-2 adrenergic receptor (Homo sapiens) (UniProt P07550); test: Adrenergic beta2 receptor (ADRB2) small molecule agonists, cell-based qHTS assay (AID 1963593);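 also: CHO cells stably overexpressing human ADRB2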
Summary of the method: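 CHO cells stably over-expressing ADRB2 were plated overnight at 37C, then dosed with compounds plus a stimulation mix containing 100uM IBMX and 25uM Ro-20-1724 for 0.5hr at room temperature. cAMP was measured by HTRF competition, 1hr.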

In the case of `CCCCN`, the Potency [1] is reported as “inactive”, the Potency [2] is reported as 36.3 µM (active) and the Potency [3] is reported as “inactive”. The Potency [4] was “inactive”, the Potency [5] was “inactive” and the Potency [6] was “inactive”. For the same compound, the Potency [7] was “inactive”, the Potency [8] was “inactive” and the Potency [9] was “inactive”. For the same compound, the Potency [10] was “inactive”, the Potency [11] was “inactive” and the Potency [12] was “inactive”. For the same compound, the Potency [13] was “inactive”, the Potency [14] was “inactive” and the Potency [15] was “inactive”. The Potency [16] was “inactive”, the Potency [17] was “inactive” and the Potency [18] was “inactive”.

In the case of `CCCCCCCCCCCCCCCCCCCl`, the activity change, negative = cytotoxicity [1] is reported as -0.678% [at 8.39 µM], the activity, positive = activation [2] is reported as -2.4% [at 8.39 µM] and the activity change [3] is reported as 0.0314% [at 5.22 µM, stronger effect = higher value]. It also gave an activation [4] of 6.45% [at 6.97 µM], an activation [5] of 0.281% [at 5.23 µM] and an activation [6] of 2.88% [at 5.99 µM]. For the same compound, the activity change, negative = cytotoxicity [7] was 1.68% [at 5.99 µM], the activity change, negative = cytotoxicity [8] was 2.02% [at 5.99 µM] and the activity change, negative = cytotoxicity [9] was -9.11% [at 5.99 µM]. It also gave an activation [10] of -3.59% [at 5.99 µM], an activity, negative = inhibition [11] of -6.54% [at 5.62 µM] and an activation [12] of -0.0042% [at 7.02 µM]. It also gave an activity, negative = inhibition [13] of 10% [at 5.58 µM], an activation [14] of 0.0826% [at 6.97 µM] and an activation [15] of 0.946% [at 8.39 µM]. It also gave an activity change, negative = inhibition [16] of -6.83% [at 8.39 µM], an activity change, negative = inhibition [17] of 8.82% [at 8.39 µM] and an activation [18] of 0.784% [at 8.39 µM]. The activity change, negative = inhibition [19] was 3.22% [at 8.38 µM].

In the case of `CCCCCCCCCCCCCCCCN(C)C`, the activity change, negative = cytotoxicity [1] is reported as 3.36% [at 8.39 µM], the activity, positive = activation [2] is reported as -0.511% [at 8.39 µM] and the activity change [3] is reported as -0.722% [at 5.22 µM, stronger effect = higher value]. It also gave an activation [4] of 5.47% [at 6.97 µM], an activation [5] of -0.794% [at 5.23 µM] and an activation [6] of -0.0918% [at 5.99 µM]. For the same compound, the activity change, negative = cytotoxicity [7] was -6.23% [at 5.99 µM], the activity change, negative = cytotoxicity [8] was 1.34% [at 5.99 µM] and the activity change, negative = cytotoxicity [9] was 8.26% [at 5.99 µM]. It also gave an activation [10] of 9.5% [at 5.99 µM], an activity, negative = inhibition [11] of -3.75% [at 5.62 µM] and an activation [12] of 3.51% [at 7.02 µM]. For the same compound, the activity, negative = inhibition [13] was 5.3% [at 5.58 µM], the activation [14] was 0.295% [at 6.97 µM] and the activation [15] was -1.13% [at 8.39 µM]. For the same compound, the activity change, negative = inhibition [16] was 1.36% [at 8.39 µM], the activity change, negative = inhibition [17] was -8.88% [at 8.39 µM] and the activation [18] was -3.52% [at 8.39 µM]. For the same compound, the activity change, negative = inhibition [19] was -3.89% [at 8.38 µM].

With `CC(=O)Oc1ccc2c(c1)CC[C@@H]1[C@@H]2CC[C@]2(C)[C@@H](O)CC[C@@H]12` the Potency [1] was “inactive”, the Potency [2] was “inactive” and the Potency [3] was “inactive”. For the same compound, the Potency [4] was “inactive”, the Potency [5] was “inactive” and the Potency [6] was “inactive”. The Potency [7] was “inactive”, the Potency [8] was “inactive” and the Potency [9] was “inactive”. For the same compound, the Potency [10] was “inactive”, the Potency [11] was “inactive” and the Potency [12] was “inactive”. For the same compound, the Potency [14] was “inactive”, the Potency [17] was “inactive” and the Potency [18] was “inactive”.

For `COC(=O)c1cc(Cl)ccc1[N+](=O)[O-]`, the Potency [1] was “inactive”, the Potency [2] was “inactive” and the Potency [3] was “inactive”. The Potency [4] was “inactive”, the Potency [5] was “inactive” and the Potency [6] was “inactive”. The Potency [7] was “inactive”, the Potency [8] was “inactive” and the Potency [9] was “inactive”. The Potency [10] was “inactive”, the Potency [11] was “inactive” and the Potency [12] was “inactive”. For the same compound, the Potency [13] was “inactive”, the Potency [14] was “inactive” and the Potency [15] was “inactive”. The Potency [17] was “inactive”, the Potency [18] was “inactive” and the Potency [19] was “inactive”.

With `CC(C)N1C(=O)c2ccccc2C1=O` the Potency [1] was “inactive”, the Potency [2] was “inactive” and the Potency [3] was “inactive”. The Potency [4] was “inactive”, the Potency [5] was “inactive” and the Potency [6] was “inactive”. The Potency [7] was “inactive”, the Potency [8] was “inactive” and the Potency [9] was “inactive”. For the same compound, the Potency [10] was “inactive”, the Potency [11] was “inactive” and the Potency [12] was “inactive”. The Potency [13] was “inactive”, the Potency [14] was “inactive” and the Potency [15] was “inactive”. For the same compound, the Potency [17] was “inactive”, the Potency [20] was “inactive” and the Potency [18] was “inactive”. The Potency [19] was “inactive”.

With `CN(C)C(=O)NC1(c2ccccc2)CCN(CC[C@@]2(c3ccc(F)c(F)c3)CN(C(=O)c3ccccc3)CCO2)CC1` the Potency [1] was “inactive”, the Potency [2] was “inactive” and the Potency [3] was “inactive”. For the same compound, the Potency [4] was “inactive”, the Potency [5] was “inactive” and the Potency [6] was “inactive”. The Potency [7] was “inactive”, the Potency [8] was “inactive” and the Potency [9] was “inactive”. The Potency [10] was “inactive”, the Potency [12] was “inactive” and the Potency [14] was “inactive”. The Potency [17] was “inactive”, the Potency [20] was “inactive” and the Potency [18] was “inactive”.
